PubChem BioAssay (NCATS)
“And” between values parts separate entries of the source, which are not always exact repeats. Equal entries are not always repeated. Results filed as inconclusive are left out. A call without a number means that no potency is given here. The source made the active and inactive calls. Unless noted, calls follow the shape of the dose curve; as a rule, active = well fitted curve in the direction sought with a large enough effect; inconclusive = small, poorly fitted or top-dose-only effect, or another doubt; inactive = no such curve, though single readings can be large; an effect the other way counts as inactive or inconclusive.

Key:
[1] = Cell Viability - BJ (AID 421; calls by dose curve;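 also: potency is read from the fitted curve at half-maximal effect; cells exposed to compound for 40 hours at 37 °C before readout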); conditions: BJ fibroblast viability, qHTS
In short: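 Cytotoxicity as drop in intracellular ATP (CellTiter-Glo, 20 min RT) after 40 hr compound exposure of BJ fibroblasts at 37 °C. Titrations scaled between DMSO and 100 uM tamoxifen, Hill-fitted for AC50.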

[2] = Cell Viability - HepG2 (AID 433; calls by dose curve;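 also: potency is read from the fitted curve at half-maximal effect; potency for ATP loss meaning cytotoxicity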); conditions: qHTS
In short: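 HepG2 cells, 1500 per well, treated 40 hr at 37 °C in complete medium; viability from intracellular ATP by CellTiter-Glo luminescence. Normalized to DMSO and 100 uM tamoxifen; AC50 from Hill fit of qHTS concentration-response.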

[3] = Cell Viability - MRC5 (AID 434; calls by dose curve;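 also: potency is read from the fitted curve at half-maximal effect; potency reflects cytotoxicity seen as loss of intracellular ATP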); conditions: MRC5 lung fibroblast viability, qHTS
In short: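 qHTS cytotoxicity in human lung fibroblast MRC5 cells; 40 hr treatment, 37 °C; cellular ATP by luciferase luminescence; DMSO = 0%, 100 uM tamoxifen = 100% inhibition; Hill-fit AC50.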

[4] = biological target: Mitogen-activated protein kinase 10 (Mus musculus) (UniProt Q61831); assay: JNK3 AlphaScreen Assay (AID 530; active = well fitted curve in either direction with a large enough effect, not every such curve was filed as active;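 also: kinase came from lysate of stimulated human HepG2 cells; signal reports phosphorylation of biotinylated GST-cJun 1-79 at Ser73 with 10 µM ATP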); conditions: JNK3 lysate, c-Jun phosphorylation; series mostly up to 57.1 µM
In short: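 Room-temperature AlphaScreen kinase assay; pre-activated HepG2 lysate as JNK3 source, biotin-GST-cJun(1-79) substrate, 10 uM ATP, compound 15 min preincubation.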

[5] = Cell Viability - Renal Proximal Tubule (AID 545); conditions: renal proximal tubule cells viability; at 91.7 µM (top of the series), primary cells of rat origin unless noted; also: nearly all actives have a fitted effect of over 40% in size
In short: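 Rat renal proximal tubule primary cells, 1000/well, exposed to compounds for 40 hr at 37 °C in complete medium; cellular ATP read by CellTiter-Glo luminescence. AC50 from concentration-response fitted with standard Hill equation.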

[6] = Cell Viability - Mesenchymal (AID 546); conditions: mesenchymal cells viability, qHTS; series mostly up to 91.7 µM;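 also: cells exposed to compound for 40 hours before reading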
In short: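 AC50 values reflect the drop in intracellular ATP in a human kidney mesenchymal line derived from normal glomeruli. Treatment lasts 40 hr at 37 °C in complete medium, and the signal comes from CellTiter-Glo luminescence.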

[7] = Cellular Toxicity (caspase-3) Jurkat (AID 655); conditions: Jurkat caspase-3 activation, luminescence, DMSO = 0%, tamoxifen = 100%; at 92.2 µM (top of the series);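 also: cells exposed to compound for 16 h at 37 °C before reading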
In short: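 Jurkat cells (5000/well) in complete medium exposed 16 h at 37 C; caspase-3/7 activity read by Caspase-Glo luminescence after 20 min at room temperature. Normalized to DMSO and 100 uM tamoxifen; AC50 from Hill fits.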

[8] = Cellular Toxicity (caspase-3) HUV-EC-C (AID 656); conditions: HUV-EC-C cells, caspase-3 activation (apoptosis), vehicle = 0, 100 µM tamoxifen = 100%; series mostly up to 92.2 µM
In short: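 HUV-EC-C cells (1000/well) in complete medium, compound-treated 16 h at 37 °C; caspase-3/7 activity read by Caspase-Glo 3/7 luminescence. Normalized to DMSO (basal) and 100 uM tamoxifen (100%); AC50 from Hill-equation concentration-response fits.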

[9] = Cellular Toxicity (caspase-3) SHSY5Y (AID 657); conditions: SH-SY5Y caspase-3 activation, DMSO zero, 10 µM staurosporine = 100%; series mostly up to 91.7 µM
In short: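 SH-SY5Y human neuroblastoma cells, 1500/well, exposed to compound for 16 hours at 37 °C in complete medium. Caspase-3/7 activity read by Caspase-Glo luminescence after 1 hr at room temperature, normalized to DMSO and 10 uM staurosporine; AC50 from Hill fit.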

[10] = Cellular Toxicity (caspase-3) BJ (AID 658); conditions: BJ fibroblasts, luminescence, normalized: DMSO 0%, staurosporine 100%; series mostly up to 91.7 µM
In short: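 Readout: Caspase-Glo 3/7 luminescence increase in BJ cells after 16 hr treatment at 37 °C. Staurosporine and tamoxifen served as positive controls; AC50 values came from Hill modelling of data normalized to DMSO and 10 uM staurosporine.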

[11] = Cellular Toxicity (caspase-3) MRC-5 (AID 659); conditions: MRC-5 cells, luminescence, normalized: DMSO 0%, 10 µM staurosporine 100%; series mostly up to 91.7 µM
In short: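 Concentration-dependent caspase 3/7 activation is measured in human normal lung fibroblasts (MRC-5) following 16-hour treatment. AC50 values come from standard Hill-equation modeling of luminescence normalized to DMSO and 10 uM staurosporine.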

[12] = Cellular Toxicity (caspase-3) Mesangial (AID 660); conditions: mesangial cells, normalized: DMSO 0%, 100 µM tamoxifen 100%; series mostly up to 91.7 µM;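 also: cells exposed to compound for 16 h before the caspase read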
In short: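 Human renal glomerular mesangial cells (1000/well) were treated with compounds for 16 h at 37 °C in complete medium, then caspase 3/7 activity was read by Caspase-Glo luminescence. Data were normalized to DMSO and 100 uM tamoxifen; AC50 from Hill fits.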

[13] = Cellular Toxicity (caspase-3) SK-N-SH (AID 661); conditions: SK-N-SH caspase-3 activation, qHTS, DMSO as zero, staurosporine as full; series mostly up to 91.7 µM
In short: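 SK-N-SH human neuroblastoma cells (1500/well) were treated with compounds for 16 hr at 37 °C in complete medium; caspase 3/7 activity was read by Caspase-Glo luminescence. AC50 came from Hill fits of data normalized to DMSO and 10 uM staurosporine.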

[14] = Cellular Toxicity (caspase-3) H-4-II-E (AID 663); conditions: H-4-II-E rat hepatoma, scaled: DMSO 0%, 100 µM tamoxifen 100%; series mostly up to 92.2 µM;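 also: cells exposed to compound for 16 hr before readout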
In short: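 Apoptosis induction is scored as increased luminescence from caspase 3/7 substrate cleavage in rat hepatoma H-4-II-E cells exposed to compound for 16 hr. Activity is scaled between DMSO and 100 uM tamoxifen.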

[15] = Cellular Toxicity (caspase-3) Renal Proximal Tubule (AID 667); conditions: renal proximal tubule cells; at 91.7 µM (top of the series), primary cells freshly taken from rat, solvent-only wells 0%, staurosporine 100% unless noted;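 also: cells exposed to compound for 16 hours at 37 °C before detection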
In short: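 Freshly isolated primary rat kidney proximal tubule cells, 1000/well, treated 16 hr at 37 °C, then Caspase-Glo 3/7 luminescence after 1 hr. Normalized to DMSO and 10 uM staurosporine; AC50 from Hill fit.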

[16] = qHTS Assay for Identification of Small Molecule Inducers of Hypoxia Response (AID 2120; active = well fitted curve in the direction sought with a large enough effect in the signal ratio, with a control signal flat, not every such curve was filed as active; the % refers to the signal ratio); conditions: hypoxia response reporter cells, beta-lactamase ratio readout; series mostly up to 104 µM
In short: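 HRE-beta-lactamase reporter in CellSensor HRE-bla ME-180 cells, 2500 cells/well in Opti-MEM with 0.5% dialyzed FBS; compounds tested as titration series, 17 h at 37 degrees C. CCF4 substrate 2.5 h at room temperature; AC50 from 460/530 nm ratio.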

[17] = qHTS assay for small molecule agonists of retinoid X receptor alpha signaling (AID 588544); conditions: HEK293T RXRa-UAS-bla, beta-lactamase reporter, 18 h; 530 nm emission
[18] = qHTS assay for small molecule agonists of the antioxidant response element (ARE) signaling pathway measured by Nrf2-dependant transcriptional activity - cell viability counter screen (AID 720653; active = well fitted curve in the direction sought with a large enough effect in the repeat runs; an effect the other way counts as inactive or inconclusive); conditions: ARE-bla HepG2 viability, CellTiter-Glo ATP luminescence, 16 h; stronger effect = lower value
In short: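 Cytotoxicity counter screen: intracellular ATP quantified by CellTiter-Glo luminescence in the same ARE-bla HepG2 plates, after 16 h compound exposure and a 2 h beta-lactamase substrate step.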

[19] = qHTS assay for cell viability of HEK293 cells (AID 743288); conditions: ATP luminescence (CellTiter-Glo), 18 h; max response: stronger effect = lower value; also: nearly all actives have a fitted effect of over 50% in size
In short: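 Parental HEK293 cells, 2,000 per well, preincubated at least 5 h at 37 C, then exposed to compounds in DMSO for 18 h at 37 C. Viability by CellTiter-Glo ATP luminescence after 30 min at room temperature.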

[20] = qHTS assay for cell viability of the p53RE-bla HCT-116 cell line (AID 743292); conditions: p53RE-bla HCT-116 viability, ATP luminescence, 16 h; series mostly up to 95 µM; also: nearly all actives have a fitted effect of over 55% in size
In short: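 ATP-based luminescent viability (CellTiter-Glo, 30 min RT) after 16 h compound treatment at 37 C of p53RE-bla HCT-116 cells, seeded at 4,000 cells/well and rested 5 h before dosing.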

In the case of `c1ccc(-c2ccccc2)cc1`, the Potency [1] was > 92 µM (inactive), the Potency [2] was > 92 µM (inactive) and the Potency [3] was > 92 µM (inactive). The outcome [4] was “inactive”, the activity change, negative = cytotoxicity [5] was 1.72% (inactive) and the outcome [6] was “inactive”. The caspase-3 activation [7] was 0.52% (inactive), the outcome [8] was “inactive” and the outcome [9] was “inactive”. The outcome [10] was “inactive”, the outcome [11] was “inactive” and the outcome [12] was “inactive”. The outcome [13] was “inactive”, the outcome [14] was “inactive” and the caspase-3 activation [15] was -8.06% (inactive). The outcome [16] was “inactive”, the max response [17] was -1.55% and -17% and the max response [18] was -4.39% (inactive) and -5.27% (inactive). For the same compound, the max response [19] was 8.08% (inactive) and -1.75% (inactive) and the Potency [20] was “inactive”.

In the case of `C=CCOC(=O)c1ccccc1N`, the Potency [1] was > 92 µM (inactive), the Potency [2] was > 92 µM (inactive) and the Potency [3] was > 92 µM (inactive). For the same compound, the outcome [4] was “inactive”, the activity change, negative = cytotoxicity [5] was -5.75% [at 91.7 µM] (inactive) and the outcome [6] was “inactive”. For the same compound, the caspase-3 activation [7] was 0.746% (inactive), the outcome [8] was “inactive” and the outcome [9] was “inactive”. For the same compound, the outcome [10] was “inactive”, the outcome [11] was “inactive” and the outcome [12] was “inactive”. The outcome [13] was “inactive”, the outcome [14] was “inactive” and the caspase-3 activation [15] was 0.151% [at 91.7 µM] (inactive). For the same compound, the outcome [16] was “inactive”, the max response [17] was 1.54% and the max response [18] was 4.08% (inactive). For the same compound, the max response [19] was 8.68% (inactive) and the Potency [20] was “inactive”.

With `Nc1ccc(Br)cc1` the Potency [1] was > 92 µM (inactive), the Potency [2] was > 92 µM (inactive) and the Potency [3] was > 92 µM (inactive). For the same compound, the outcome [4] was “inactive”, the activity change, negative = cytotoxicity [5] was -3.48% (inactive) and the outcome [6] was “inactive”. The caspase-3 activation [7] was 5.03% (inactive), the outcome [8] was “inactive” and the outcome [9] was “inactive”. The outcome [10] was “inactive”, the outcome [11] was “inactive” and the outcome [12] was “inactive”. The outcome [13] was “inactive”, the outcome [14] was “inactive” and the caspase-3 activation [15] was -0.502% (inactive). The outcome [16] was “inactive”, the max response [17] was 1.14% and the max response [18] was -4.77% (inactive). The max response [19] was -7.62% (inactive) and the Potency [20] was “inactive”.

For `O=C=NC1CCCCC1`, the Potency [1] was > 92 µM (inactive), the Potency [2] was > 92 µM (inactive) and the Potency [3] was > 92 µM (inactive). For the same compound, the outcome [4] was “inactive”, the activity change, negative = cytotoxicity [5] was -5.86% (inactive) and -0.993% (inactive) and the outcome [6] was “inactive”. The caspase-3 activation [7] was -0.599% (inactive) and -1.26% (inactive), the outcome [8] was “inactive” and the outcome [9] was “inactive”. The outcome [10] was “inactive”, the outcome [11] was “inactive” and the outcome [12] was “inactive”. The outcome [13] was “inactive”, the outcome [14] was “inactive” and the caspase-3 activation [15] was 5.04% (inactive) and -5.65% (inactive). For the same compound, the outcome [16] was “inactive”, the max response [17] was -3.28% and -9.66% and the max response [18] was 3.13% (inactive) and -2.08% (inactive). For the same compound, the max response [19] was -2.8% (inactive) and 0.863% (inactive) and the Potency [20] was “inactive”.

For `c1ccc2c(c1)CCCC2`, the Potency [1] was > 92 µM (inactive), the Potency [2] was > 92 µM (inactive) and the Potency [3] was > 92 µM (inactive). The outcome [4] was “inactive”, the activity change, negative = cytotoxicity [5] was -0.896% (inactive) and the outcome [6] was “inactive”. For the same compound, the caspase-3 activation [7] was -0.484% (inactive), the outcome [8] was “inactive” and the outcome [9] was “inactive”. For the same compound, the outcome [10] was “inactive”, the outcome [11] was “inactive” and the outcome [12] was “inactive”. For the same compound, the outcome [13] was “inactive”, the outcome [14] was “inactive” and the caspase-3 activation [15] was -4.18% (inactive). For the same compound, the outcome [16] was “inactive”, the max response [17] was -21.1% and the max response [18] was -5.84% (inactive). The max response [19] was -7.83% (inactive) and the Potency [20] was “inactive”.

In the case of `CCOP(=S)(OCC)SCSC(C)(C)C`, the Potency [1] was > 92 µM (inactive), the Potency [2] was > 92 µM (inactive) and the Potency [3] was > 92 µM (inactive). For the same compound, the outcome [4] was “inactive”, the activity change, negative = cytotoxicity [5] was 1.14% (inactive) and the outcome [6] was “inactive”. For the same compound, the caspase-3 activation [7] was -0.764% (inactive), the outcome [8] was “inactive” and the outcome [9] was “inactive”. The outcome [10] was “inactive”, the outcome [11] was “inactive” and the outcome [12] was “inactive”. For the same compound, the outcome [13] was “inactive”, the outcome [14] was “inactive” and the caspase-3 activation [15] was -0.898% (inactive). The outcome [16] was “inactive”, the max response [17] was 19.7% and -0.121% and the max response [18] was -1.33% (inactive) and 1.99% (inactive). The max response [19] was -9.58% (inactive) and -1.13% (inactive) and the Potency [20] was “inactive”.

For `C=C(Cl)Cl`, the Potency [1] was > 92 µM (inactive), the Potency [2] was > 92 µM (inactive) and the Potency [3] was > 92 µM (inactive). For the same compound, the outcome [4] was “inactive”, the activity change, negative = cytotoxicity [5] was -2.22% (inactive) and the outcome [6] was “inactive”. For the same compound, the caspase-3 activation [7] was 0.59% (inactive), the outcome [8] was “inactive” and the outcome [9] was “inactive”. The outcome [10] was “inactive”, the outcome [11] was “inactive” and the outcome [12] was “inactive”. The outcome [13] was “inactive”, the outcome [14] was “inactive” and the caspase-3 activation [15] was 1.42% (inactive). The outcome [16] was “inactive”, the max response [17] was -17.1% and the max response [18] was -2.66% (inactive). The max response [19] was -0.763% (inactive) and the Potency [20] was “inactive”.
